Compounds with a hit are over-represented: about 2% of the library has one in this group of screens.
PKM2 act = increases activity of human pyruvate kinase M2; P14618; actives 0.34% (n = 260,000); purified PKM2, Kinase-Glo ATP luminescence, activation; response scale: 0% is enzyme alone, no compound; Potency, µM (top dose mostly 57.5 µM), actives largely listed as activators; note: nearly all actives have a fitted effect of over 55% in size
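hPK-M2, >95% pure; 0.1 mM ADP / 0.5 mM PEP final; imidazole pH7.2 buffer w/ 7 mM MgCl2, 50 mM KCl; 1 h RT; Kinase-Glo lum. Intermediate enzyme activity for dual inhibitor/activator qHTS.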
NPSR antagonist = antagonists of human neuropeptide S receptor cAMP signaling. actives 1% (n = 220,000). CHO-NPSR cells, cAMP TR-FRET, antagonist mode. Potency, µM (top dose mostly 38.3 µM), most hits filed as inhibitors; note: nearly all actives have a fitted effect of over 50% in size
Target sequence (Q6W5P4 whole entry, looked up): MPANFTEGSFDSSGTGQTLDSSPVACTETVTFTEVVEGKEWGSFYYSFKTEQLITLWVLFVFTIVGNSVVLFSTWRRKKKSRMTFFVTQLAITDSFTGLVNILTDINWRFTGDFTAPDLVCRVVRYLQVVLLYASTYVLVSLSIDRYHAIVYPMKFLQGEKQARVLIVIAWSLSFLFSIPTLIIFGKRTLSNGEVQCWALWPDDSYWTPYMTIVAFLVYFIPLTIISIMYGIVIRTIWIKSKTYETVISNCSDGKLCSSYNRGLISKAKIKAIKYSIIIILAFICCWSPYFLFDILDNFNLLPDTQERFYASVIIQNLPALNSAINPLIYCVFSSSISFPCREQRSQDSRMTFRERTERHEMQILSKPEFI
ClpP mod = qHTS Assay for Activators of ClpP; purified B. subtilis ClpP, FRET peptide cleavage, 20 min; AID 651965, 2013; actives 1.9% (n = 340,000); Potency, µM (doses to about 57.5 µM); ATP-dependent Clp protease proteolytic subunit (Bacillus subtilis (strain 168)), P80244; active = well fitted falling curve with a large enough effect; inconclusive = small, poorly fitted or top-dose-only effect; inactive = no such curve, though single readings can be large or run the other way; note: the source files actives as falling curves though it sought activators and does not explain the sign; nearly all actives have a fitted effect of over 65% in size
Target sequence (P80244 whole entry, looked up): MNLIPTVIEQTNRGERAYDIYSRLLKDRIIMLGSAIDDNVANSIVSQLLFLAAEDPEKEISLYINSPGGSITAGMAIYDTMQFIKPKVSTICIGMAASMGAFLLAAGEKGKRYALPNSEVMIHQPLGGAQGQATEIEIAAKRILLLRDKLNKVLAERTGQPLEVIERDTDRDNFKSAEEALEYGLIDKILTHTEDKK
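ClpP 10 microg/mL final, pH 8 Tris/KCl buffer with BSA, glycerol, Tween-20; compound pinned in; FRET-FV substrate; RT 20 min; Ex320/Em430; ΔFRET vs ADEP 5.8 microM, DMSO, no enzyme.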
IL2 activator = IL-2 activation; activation, % (series mostly up to about 46 µM); AID 652025; IL-2 activation reporter assay, cell-based qHTS; stimulated with anti-CD3/CD4/CD28 beads; in transgenic mouse T cells; actives 0.065% (n = 360,000); in the data active = activation above about 50%; inconclusive = mostly about 30% to 49%
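Unstimulated transgenic mouse T cells, 750 per well, received compound and, after 60 minutes, anti-CD3/anti-CD4 bead plus anti-CD28 stimulation. EGFP and DsRed were quantified after 18 hours.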
Large screens that a line does not name were inactive; ! = not active in a repeat. Unless noted, calls come from the whole dose curve; as a rule, active = well fitted curve in the direction sought with a large enough effect; inconclusive = small, poorly fitted or top-dose-only effect, or another doubt; inactive = no such curve, though single readings can be large; an effect the other way counts as inactive or inconclusive.

CC(C)CC1Nc2ccc(C(=O)NCCCOC(C)C)cc2NC1=O (stereo not drawn)	none (no result: PKM2 act, NPSR antagonist, IL2 activator)
CCN1C=C(Cc2ccccc2C)C2=C(C1)C(c1ccccc1C)C(C#N)=C(N)O2 (stereo not drawn)	NPSR antagonist inconclusive
c1ccc(-c2n[nH]c(-c3ccccn3)n2)nc1	ClpP mod 25µM
CCOc1ccc(S(=O)(=O)N2CCc3cc(OC)c(OC)cc3C2)cc1	PKM2 act 16µM
COc1cccc(C(=O)Nc2cccc(OCC(=O)c3ccccc3)c2)c1	none (no result: ClpP mod)
O=C(NCCN1CCOCC1)c1noc2c1CCc1ccccc1-2	none
Cc1ccc2nc(-c3ccc(NC(=O)COC(=O)c4ccc(Br)o4)cc3)sc2c1	ClpP mod 8.91µM
Cc1cccc(C)c1Nc1c(-c2ccsc2)nc2cccc(C)n12	ClpP mod 35.5µM (no result: PKM2 act, NPSR antagonist, IL2 activator)
Cc1ccc(C(C(=O)NC(C)(C)C)N(Cc2ccco2)C(=O)Cn2nnc(-c3cccs3)n2)cc1 (stereo not drawn)	ClpP mod 25.1µM
CCOc1ccc(S(=O)(=O)N2CCc3ccccc3C2)cc1	none
O=C(/C=C/c1cc2c(cc1Br)OCO2)NCc1ccc(F)cc1	ClpP mod inconclusive
CCC(C)(C)C1CCC2(CC1)NC(=O)N(CC(=O)N1CCN(c3ccccc3OC)CC1)C2=O (stereo not drawn)	none (no result: PKM2 act, NPSR antagonist)
O=C(/C=C/c1cccs1)N1CCC2(CC1)Oc1ccc(F)cc1C(=O)C21CC(c2ccc(Cl)cc2)=NO1 (stereo not drawn)	none
COC(=O)c1cccc(NC(=O)c2cccnc2)c1	ClpP mod 14µM
CCOc1cc2[nH]c(=O)n(CCCC(=O)NCc3ccco3)c(=O)c2cc1OCC	ClpP mod 25µM
CC1CC=CCC1(CO)CO (stereo not drawn)	none (no result: PKM2 act, NPSR antagonist)
Cc1ccc(NC(=O)COc2coc(CN3CCN(Cc4ccccc4)CC3)cc2=O)cc1	ClpP mod 28.2µM (no result: PKM2 act, NPSR antagonist)
CCCCC(CC)Cn1c(N)c(C#N)c2nc3ccccc3nc21 (stereo not drawn)	ClpP mod 31.6µM
COc1cccc(C(=O)NCC(=O)N/N=C(\C)Cc2ccccc2)c1	none (no result: NPSR antagonist)
Cc1ccccc1-c1cc(C(=O)n2cccn2)c2cc(Cl)ccc2n1	none
O=C(NCCN1CCNC1=O)C1CCC(=O)N(CCc2ccc(Cl)cc2)C1 (stereo not drawn)	none (no result: NPSR antagonist)
Cc1c(C)c2cc(Cl)c(O)c(CN3CCN(C)CC3)c2oc1=O	none
CC(C)(C)c1ccc(/C=C/C(=O)N2CCOCC2)cc1	ClpP mod 22µM
COc1ccc(N2CCN(C(=O)COC(=O)c3oc4ccc(OC)cc4c3C)CC2)cc1	ClpP mod 25µM (no result: PKM2 act, NPSR antagonist)
Cc1c(C)c2cc(Cl)c(O)c(CN3CCCC(C)C3)c2oc1=O (stereo not drawn)	ClpP mod 6.31µM
CCc1nnc(NC(=O)c2ccc3ccccc3n2)s1	none
CCn1c(-c2ccco2)n[nH]c1=S	ClpP mod inconclusive
Cc1ccc2nc(-c3ccc(C)o3)c(Nc3ccccc3)n2c1	none (no result: PKM2 act, NPSR antagonist, IL2 activator)
c1ccc2c(c1)ncn2Cc1nnc2sc(-c3ccc4c(c3)OCO4)nn12	PKM2 act 11µM, ClpP mod 28µM
COc1ccc(CNC(=O)/C=C/c2cc3c(cc2Br)OCO3)cc1	ClpP mod 25µM
O=S(=O)(c1ccc(Cl)cc1)N1CCN(c2nc(-c3cccs3)nc3ccccc23)CC1	ClpP mod 20µM!
COc1cc2cc(CN(CCN3CCCC3)C(=O)Nc3ccc(F)cc3)c(=O)[nH]c2cc1OC	ClpP mod 14µM
CCCCCCc1ccc(-c2ncc(N)cn2)cc1	ClpP mod 32µM
O=C1c2cnc3ncnn3c2CC2c3ccccc3CCN12 (stereo not drawn)	none (no result: ClpP mod)
CN1CCN(c2ncnc3c2[nH]c2ccc(F)cc23)CC1	ClpP mod 28µM
CCCN1C(=O)/C(=C/c2ccc(C)o2)SC1=Nc1ccc(OC)cc1	NPSR antagonist inconclusive
CCN(CC)c1ccc2c(C)c(Cl)c(=O)oc2c1	none (no result: ClpP mod)
CC(C)c1ccc(NC(=O)CSc2nnc(-c3ccccn3)n2C)cc1	ClpP mod 28µM
CSc1ccc(Cl)c(C(=O)OCC(=O)Nc2ccccc2OC(F)F)c1	ClpP mod 28.2µM
Cc1ccc(/C=c2/sc3nnc(-c4ccccc4Cl)n3c2=O)o1	PKM2 act 8.9µM
CC(C)CCNC(=O)C(c1cccnc1)N(CCc1ccccc1)C(=O)Cn1nnc2ccccc21 (stereo not drawn)	ClpP mod 17.8µM
CC(C)n1c(SCC(N)=O)nc2c1c(=O)[nH]c(=O)n2C	none
O=C(NC1CCS(=O)(=O)C1)c1cccc(S(=O)(=O)N2CCCCC2)c1 (stereo not drawn)	none
CCOc1ccc2[nH]c(=O)c(CN(CCO)C(=O)c3ccc(OC)c(OC)c3)cc2c1	ClpP mod 28µM
COc1ccc(Cc2nnc(SCC(=O)N(C)CC(=O)Nc3ccc(C)cc3)o2)cc1	none (no result: PKM2 act, NPSR antagonist)
CC1=NOC(=O)/C1=C\c1ccc(-c2cc(Cl)ccc2Cl)o1	NPSR antagonist 10µM
c1cncc(CNc2ncnc3sc4c(c23)CCC4)c1	none (no result: ClpP mod)
COc1ccc2cc(CN(CCc3ccccc3)Cc3nnnn3CC3CCCO3)c(=O)[nH]c2c1 (stereo not drawn)	none
CCCS(=O)(=O)c1c(S(=O)(=O)CCC)c2c(N)cccn2c1C(=O)OC	none (no result: ClpP mod)
CCc1cc2c(SCC(=O)N3CCCC3=O)ncnc2s1	none (no result: PKM2 act, NPSR antagonist)
Cc1ccc(S(=O)(=O)c2c(C)nn(C(C)(C)C)c2OC(=O)C2CCCC2)cc1	NPSR antagonist inconclusive
Clc1ccccc1C1CC(c2ccccc2)=Nc2ccccc2N1 (stereo not drawn)	IL2 activator 77 (no result: ClpP mod)
O=C(CN(Cc1ccccc1)S(=O)(=O)c1ccc(Cl)cc1)NCC1CCCO1 (stereo not drawn)	none (no result: PKM2 act, NPSR antagonist, ClpP mod)
O=C1C=C(Nc2ccccc2)c2ccccc2C1=O	NPSR antagonist 10µM (no result: ClpP mod)
CCc1ccccc1NC(=O)NC1CCCCC1	ClpP mod 3.2µM
O=C(NC1CCCCCC1)c1ccc2nc3cc(Cl)ccc3c(=O)n2c1	ClpP mod 25.1µM
Cc1ccc2[nH]c(=O)c(CN(CCc3ccccc3)Cc3nnnn3CC3CCCO3)cc2c1 (stereo not drawn)	none
CCCC1C(C#N)=C(N)Oc2cc(C)n(C)c(=O)c21 (stereo not drawn)	ClpP mod 31.6µM
CSc1nc2ncc3c(n2n1)CC1c2ccccc2CCN1C3=O (stereo not drawn)	ClpP mod 28.2µM
CCCOc1ccc(-c2cc3onc(-c4ccccc4)c3c(=O)n2C)cc1	none (no result: PKM2 act, NPSR antagonist)
c1ccc(-c2noc(-c3cccc4ccccc34)n2)nc1	ClpP mod 40µM
O=C(NC(Nc1cc(C(F)(F)F)ccc1Cl)C(=O)c1ccccc1)c1ccccc1 (stereo not drawn)	ClpP mod inconclusive
O=C(CN(c1ccc(Cl)c(C(F)(F)F)c1)S(=O)(=O)c1ccccc1)N/N=C/c1cccc2c1OCCO2	NPSR antagonist inconclusive, ClpP mod 22.4µM
COCCNC(=O)C1CC(c2ccccc2C(F)(F)F)=NO1 (stereo not drawn)	none (no result: PKM2 act, NPSR antagonist)
CC(C)C[C@H](NC(=O)c1nc[nH]c1C(=O)N[C@@H](CCCCNC(=O)OC(C)(C)C)C(=O)OC(C)(C)C)C(=O)OC(C)(C)C	NPSR antagonist 10µM
COc1cc(C2Nc3ccccc3-c3cc(C)nn32)ccc1O (stereo not drawn)	ClpP mod 32µM (no result: PKM2 act, NPSR antagonist, IL2 activator)

Screening data as filed in PubChem.
